Data published in PubChem BioAssay (EPA / NIEHS).
Results filed as inconclusive are left out. Activity calls are given as the source filed them. The calls were made as follows: active = hit-call score of the fitted dose curve at least 0.9, where 1 is the maximum; inconclusive = response in the unintended direction; inactive = score below 0.9.

Key:
[1] = ATG_XTT_Cytotoxicity: Cytotoxicity Assessment in the Attagene TRANS-FACTORIAL HepG2 Assay (AID 2283584)
Procedure, shortened: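 Cells: human HepG2, transiently transfected with MRTU reporter constructs. Exposure 24 h. Readout: XTT, cell number. Baseline/neg ctrl DMSO; loss-of-signal scored.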

[2] = molecular target: Cellular tumor antigen p53 (Homo sapiens) (UniProt P04637); experiment: TOX21_p53_BLA_p2_ratio: Tox21 HCT-116 p53 Agonism Beta-lactamase Assay, Ratio, Phase 2 (AID 2283592)
Sequence of Cellular tumor antigen p53 (Homo sapiens) (P04637 whole entry, looked up): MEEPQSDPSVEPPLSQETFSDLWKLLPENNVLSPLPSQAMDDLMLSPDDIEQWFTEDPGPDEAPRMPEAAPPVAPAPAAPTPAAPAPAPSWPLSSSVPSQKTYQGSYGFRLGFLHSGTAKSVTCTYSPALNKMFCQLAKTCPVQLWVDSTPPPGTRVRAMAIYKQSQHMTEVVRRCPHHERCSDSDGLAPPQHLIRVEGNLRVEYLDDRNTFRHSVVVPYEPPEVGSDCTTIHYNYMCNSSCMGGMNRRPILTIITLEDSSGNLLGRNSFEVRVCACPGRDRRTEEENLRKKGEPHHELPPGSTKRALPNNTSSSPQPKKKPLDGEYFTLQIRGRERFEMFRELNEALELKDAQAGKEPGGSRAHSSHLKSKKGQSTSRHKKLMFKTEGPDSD
Procedure, shortened: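 Plated HCT116 p53-bla cells (4000/well) received compound after 5 h, then 16 h at 37C/5% CO2. CCF4-AM added, 2 h RT. Ratio of 460 to 530 nm emission taken as the p53 reporter signal.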

[3] = molecular target: Cellular tumor antigen p53 (Homo sapiens) (UniProt P04637); experiment: TOX21_p53_BLA_p3_ratio: Tox21 HCT-116 p53 Agonism Beta-lactamase Assay, Ratio, Phase 3 (AID 2283596)
Procedure, shortened: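 Cells were seeded at 4000/well, rested 5 h at 37C, then dosed with DMSO compound solutions (217-fold dilution) for 16 h. CCF4-AM substrate was loaded for 2 h at room temperature, and the 460/530 nm emission ratio was fitted for gain of signal versus DMSO.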

[4] = TOX21_p53_BLA_p4_viability: Viability Assessment in the Tox21 HCT-116 p53 Agonism Beta-lactamase Assay, Phase 4 (AID 2283597);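 also: hits lower the luminescence signal meaning cytotoxicity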
Procedure, shortened: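 Readout: ATP luminescence (CellTiter-Glo), measured 30 min after reagent addition at RT. The reagent followed a 2 h CCF4-AM incubation, and the cells had been exposed to compound for 16 h at 37C.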

[5] = TOX21_p53_BLA_p2_viability: Viability Assessment in the Tox21 HCT-116 p53 Agonism Beta-lactamase Assay, Phase 2 (AID 2283591);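 also: compound exposure lasted 16 h at 37 °C; actives lower the ATP signal meaning cytotoxicity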
Procedure, shortened: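 HCT116 p53-bla cells, 4000/well, dosed after 5 h plating (217-fold dilution of DMSO stocks) and incubated 16 h at 37C. Viability taken as cellular ATP by CellTiter-Glo luminescence after 30 min RT; signal loss marks cytotoxicity.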

[6] = TOX21_p53_BLA_p3_viability: Viability Assessment in the Tox21 HCT-116 p53 Agonism Beta-lactamase Assay, Phase 3 (AID 2283593);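 also: cells exposed to compound for 16 h before reading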
Procedure, shortened: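 HCT116 cells, 4000/well, dosed 5 h after plating by pin transfer (217-fold dilution from DMSO stock) and incubated 16 h at 37C, 5% CO2. Viability read as ATP luminescence with CellTiter-Glo after 30 min at room temperature.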

Measured: outcome

CCOC(=O)/C=C(C)/C=C/C[C@@H](C)CCCC(C)C
inactive: [1] | [2] | [3] | [4]

P.[In]
inactive: [5] | [6] | [3] | [4]

COc1ccc(C(O)(c2cncnc2)C2CC2)cc1 (configuration not stated)
inactive: [3]

CC(C)OC(=S)S
inactive: [2] | [3] | [4]

ClCCBr
inactive: [2] | [6] | [3] | [4]

ClCc1ccccn1
inactive: [1] | [2] | [4]

CCNc1nc(NC(C)(C)C)nc(SC)n1
inactive: [1] | [2] | [3] | [4]

COP(=S)(OC)Oc1c(Cl)cc(C)cc1Cl
inactive: [2] | [3] | [4]

O=C(Cc1ccccc1)c1ccccc1
inactive: [5] | [2] | [3]

COc1cc(OC)nc(NC(=O)NS(=O)(=O)c2ncccc2C(=O)N(C)C)n1
inactive: [2] | [3] | [4]

ClCc1cccnc1
inactive: [2] | [3]

NC(=O)CF
inactive: [5] | [2] | [3] | [4]

CCOP(OCC)OCC
inactive: [2] | [6] | [3] | [4]

CC(C)c1ccc(CO)cc1
inactive: [5] | [2] | [6] | [3] | [4]
